Sampled rows, rich in hits. Any-hit rate of the full collection: about 4.7%.
FH mod = Identification of activators of human fumarate hydratase by quantitative high-throughput screening | FH coupled MDH/diaphorase resazurin fluorescence, 15 min | Potency, µM (top dose mostly 79.9 µM), most hits filed as inhibitors | 54,000 tested, 0.22% active | AID 1347055, 2019; note: the screen sought activators but most active calls are inhibition curves; nearly all actives have a fitted effect of over 45% in size
NTMT1 inhibitor = NTMT1 methyltransferase inhibition; Q9BV86; NTMT1 MTase-Glo SAH luminescence, purified enzyme; 59,000 tested, 2.5% active; Potency, µM (top dose mostly 114 µM), usual class: inhibitors; note: nearly all actives have a fitted effect of over 65% in size
Target sequence (Q9BV86 whole entry, looked up): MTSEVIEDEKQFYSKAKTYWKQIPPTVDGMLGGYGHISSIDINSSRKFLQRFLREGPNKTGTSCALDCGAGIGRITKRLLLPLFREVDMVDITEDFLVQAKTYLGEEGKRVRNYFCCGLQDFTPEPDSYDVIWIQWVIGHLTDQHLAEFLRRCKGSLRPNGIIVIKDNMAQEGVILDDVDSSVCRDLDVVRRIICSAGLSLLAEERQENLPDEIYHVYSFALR
GPR32 ag = activates human resolvin D1 receptor GPR32 | O75388 | CHO-K1 GPR32 beta-arrestin PathHunter luminescence, 90 min; zero percent set by DMSO-only wells | activation, % at 76.9 µM | 48,000 tested, 2.5% active | AID 1346428;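 active = activation of at least 60% and not above a set upper limit, about 1 call in 100 departs from these limits; inconclusive = activation of 40% to 60%, or above that upper limit; inactive = activation under 40%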
Target sequence (O75388 whole entry, looked up): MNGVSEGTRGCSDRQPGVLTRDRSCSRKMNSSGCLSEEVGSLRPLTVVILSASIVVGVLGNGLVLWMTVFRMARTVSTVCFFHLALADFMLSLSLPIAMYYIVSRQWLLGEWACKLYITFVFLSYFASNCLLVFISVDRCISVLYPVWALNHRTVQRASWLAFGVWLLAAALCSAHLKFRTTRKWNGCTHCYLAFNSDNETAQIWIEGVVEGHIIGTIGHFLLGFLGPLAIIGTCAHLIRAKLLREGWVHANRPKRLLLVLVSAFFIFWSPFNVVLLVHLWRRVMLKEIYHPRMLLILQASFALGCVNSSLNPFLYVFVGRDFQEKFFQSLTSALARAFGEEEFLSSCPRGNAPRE
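GPR32 activation in stably transfected CHO-K1 cells, detected as beta-arrestin recruitment by enzyme-fragment complementation. Compound exposure: 90 min, 37 °C.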
HTT prom inh = HTT promoter inhibition. HEK293 HTT promoter firefly luciferase reporter, 24 h. 48,000 tested, 0.93% active. Potency, µM (series often up to 57.5 µM), most hits filed as inhibitors; note: nearly all actives have a fitted effect of over 50% in size
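HEK293 luciferase promoter-reporter cells (2,500/well) plated 24 h, then compounds added at up to 57.5 uM final for 24 h at 37 °C. Firefly luminescence by Dual-Glo, normalized to vehicle (0%) and zero RLU (-100%).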
HTT-AS promoter = activators of huntingtin-antisense promoter activity; HEK293 HTT-AS promoter firefly luciferase reporter, 24 h; response scale: percent change from vehicle, -100% = no light; Potency, µM (titrated, usually from 57.5 µM), usual class: activators; 48,000 tested, 0.24% active; AID 1508624; note: nearly all actives have a fitted effect of over 55% in size
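HEK293 luciferase promoter-reporter cells (2,500/well) plated 24 h, then compounds added at up to 57.5 uM final for 24 h at 37 °C. Firefly luminescence by Dual-Glo, normalized to vehicle (0%) and zero RLU (-100%).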
GALC G270D up = galactocerebrosidase G270D activity enhancement, cell-based. 145M-Twi-hGALC-G270D cells (Twitcher mouse brain line with human GALC G270D), HMU-beta-Gal fluorescence, 48 h. Potency, µM (highest dose often 57.5 µM), usual class: activators. 45,000 tested, 0.1% active. AID 1159614; note: nearly all actives have a fitted effect of over 65% in size
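Fluorogenic HMU-b-Gal hydrolysis (0.1 mM final, pH 5.2 citrate-phosphate with 1 mg/mL sodium taurocholate; carbonate stop buffer) measures mutant GALC activity after compound treatment of live 145M-Twi Twitcher brain cells stably carrying human GALC-G270D, with wild-type GALC line alongside; activation sought.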
Numbers stand for hits; n = inactive; u = inconclusive; x = no result given; ! = not active in a repeat; [ ] = another dose, or the depositor's remark. Unless noted, calls come from the whole dose curve; as a rule, active = well fitted curve in the direction sought with a large enough effect; inconclusive = small, poorly fitted or top-dose-only effect, or another doubt; inactive = no such curve, though single readings can be large; an effect the other way counts as inactive or inconclusive.

SMILES	FH mod	NTMT1 inhibitor	GPR32 ag	HTT prom inh	HTT-AS promoter	GALC G270D up
O=c1[nH]c(=S)[nH]c(-c2ccccc2)c1Cc1c(O)ccc2ccccc12	20µM	x	x	x	x	x
CCCOc1ccc(C(=O)Nc2ccc(-c3cc4ccccc4oc3=O)c(C)c2)cc1	u	n	n	u	n	n
CC1COC(Nc2ccc3ncnc(Nc4ccc(OCc5nccs5)c(Cl)c4)c3c2)=N1 (stereo not given)	n	n	x	x	x	x
COc1ccc(C2CC(=O)c3c([nH]c(C(=O)OC4CCCC4)c3C)C2)cc1OC (stereo not given)	n	n	n	n	n	n
CNC(=O)c1c(C)oc2cc(Oc3ncnc4cc(OC)c(OC)cc34)ccc12	n	n	x	x	x	x
CC1CCN(S(=O)(=O)c2nnc(NC(=O)c3cccc(Br)c3)s2)CC1	n	n	73	u	n	n
CCOC(=O)c1c(-c2ccccc2)csc1NC(=O)c1cc(-c2cccc(Cl)c2)on1	n	n	n	n	n	n
COCCOCCOc1ccc(C2=N[C@@](C)(C(=O)O)CS2)c(O)c1	u	n	x	x	x	x
O=C(Nc1nnc(S(=O)(=O)N2CCCC2)s1)c1ccc(F)cc1	n	n	64	n	n	n
O=Cc1ccc(O)c(O)c1O	15µM	18µM	n	n	n	n
CCO[C@@H]1OC(=O)C[C@@H]1NC(=O)[C@@H]1CCCN2C(=O)CC[C@H](NC(=O)c3nccc4ccccc34)C(=O)N12	x	n	x	x	x	x
Ic1ccc(N2CCN(Cc3c[nH]c4ncccc34)CC2)cc1	x	x	76	x	x	x
CN1CCN(Cc2ccc(-c3cnc4[nH]cc(-c5ccc6[nH]ccc6c5)c4c3)cc2)CC1	n	20µM	x	x	x	x
O=C(NCc1ccccc1)c1cc2sccc2n1Cc1ccc(Cl)cc1	n	n	n	n	n	n
Cc1ccc2[nH]c(=O)c3cc(C(=O)NCCCN4CCC(C)CC4)sc3c2c1	u	u	n	n	n	n
C=C1CC[C@@H]2[C@](C)(CC[C@H](O)[C@@]2(C)CCC=C(C)C)[C@@H]1Cc1c[nH]c2ccccc12	n	n	x	x	x	x
CCOc1ccccc1CNC(=O)c1ccc2nc(N3CCC(C)CC3)sc2c1	n	n	n	1.8µM	n	n
CCCCN(CCCC)c1nc(-c2ccccc2)nc2ccccc12	n	u	110	n	n	n
COc1ccc(Nc2c3c(nc4ccc(NC(=O)/C=C/c5cc(OC)c(OC)c(OC)c5)cc24)CCCC3)cc1OC	u	n	n	32µM	n	n
COc1cccc(CNCCSc2nnnn2C)c1OCc1ccc(F)cc1	n	n	81	n	n	n
Cc1cc2ccccc2n1-c1ccc(C(=O)N2CCC(C(=O)NCc3ccc(Cl)cc3)CC2)s1	n	n	n	14.1µM	n	n
Cc1ccc(OCCn2c(CCNC(=O)c3ccc4ccccc4c3)nc3ccccc32)cc1	x	n	x	x	x	x
C=C(C(=O)O)[C@H]1C[C@]2(C)[C@@H](O)CC[C@]23O[C@H]1C[C@@H]3C	n	n	x	x	x	x
CCCN(CCC)CC(O)Cn1cc(/C=C/C(=O)c2ccc(Br)cc2)c2ccccc21 (stereo not given)	n	n	n	n	n	u
CCc1ccc(CN(C(=O)c2cc3ccccc3oc2=O)C2CCS(=O)(=O)C2)cc1 (stereo not given)	n	n	n	n	3.5µM	n
SMILES	FH mod	NTMT1 inhibitor	GPR32 ag	HTT prom inh	HTT-AS promoter	GALC G270D up
CN(C)c1ccc(C(=C2C=CC(=[N+](C)C)C=C2)c2ccc(N(C)C)cc2)cc1	n	20µM	n	u	n	n
C/C=C/c1ccc2c(c1)[C@@H](C)[C@H](c1ccc(O)cc1)O2	u	n	x	x	x	x
c1ccc2c(-c3cnn4cc(-c5ccc(N6CCNCC6)cc5)cnc34)ccnc2c1	n	56µM!	x	n	u	x
Cc1ccc(CNC(=O)c2ccc3nc(N4CCCCC4)sc3c2)cc1	n	n	n	u	n	n
O=C(NCCc1csc2nc(-c3cccc(F)c3)nn12)c1ccc(Br)o1	n	n	97	n	n	n
COc1ccc(CCNC(=O)Cn2nc(-c3ccc(C)cc3)ccc2=O)cc1OC	x	n	x	x	x	x
Cc1cccc2sc(N3CCN(C(=O)c4ccco4)CC3)nc12	n	n	n	n	u	n
COc1ccccc1/C=C/C(=O)NCCc1nc2ccccc2n1CCOc1ccc(C)cc1	x	n	x	x	x	x
O=c1c(O)c(-c2ccc(O)cc2O)oc2cc(O)cc(O)c12	n	45µM!	n	n	n	x
Cc1ccc(CNC(=O)CN(c2ccc(C(C)C)cc2)S(=O)(=O)c2c(C)n[nH]c2C)cc1	n	n	83.3	n	n	n
COCCNc1nc(NCc2ccccc2OC)c2cnn(C)c2n1	n	n	n	u	n	n
CC(C)=CCC/C(C)=C/CO[C@@H]1O[C@H](CO[C@@H]2OC[C@](O)(CO)[C@H]2O)[C@@H](O)[C@H](O)[C@H]1O	n	n	x	x	x	x
CSc1ccc(Cn2nnc(C(=O)Nc3ccc(C)cc3Cl)c2N)cc1	n	n	99	n	n	n
CCc1cc(CN2CC(C(=O)O)C2)sc1-c1noc(-c2ccc(Oc3ccccc3)cc2)n1	n	n	x	x	x	x
CN1CCN(C2CCC(n3cc(-c4ccc(Oc5ccccc5)cc4)c4c(N)ncnc43)CC2)CC1 (stereo not given)	n	28µM!	x	x	x	x
O=C(c1ccc(F)c(F)c1Nc1ccc(I)cc1F)N1CC(O)(C2CCCCN2)C1 (stereo not given)	n	u	x	x	x	x
O=C(Cc1ccc(Cl)c(Cl)c1)Nc1ccc(S(=O)(=O)Nc2cccc(C(=O)O)c2)cc1	x	n	x	x	x	x
Cc1ccc(CNC(=O)c2sc3nc(-c4ccc(F)cc4)ccc3c2N)cc1	n	n	96	n	n	n
Cc1cccc(-n2c(-c3ccco3)nc3c(cnn3-c3ccc(F)cc3)c2=O)c1	n	n	n	18µM	n	n
COc1ccc(-c2nc(SCC(=O)c3ccc(Br)cc3)n[nH]2)cc1	n	n	114	n	n	n
Cc1c(Cl)cccc1NC(=O)c1cc2sccc2n1Cc1ccc(F)cc1	n	89.1µM	n	n	n	n
Nc1c(C(=O)Nc2ccccc2F)sc2nc3c(cc12)CCCCCC3	n	n	72	n	n	n
Cc1cccc(N2CCN(C(=O)c3c(C)oc4ncnc(N5CCCCC5)c34)CC2)c1C	n	n	85	u	n	n
CN(Cc1ccccc1)S(=O)(=O)c1nnc(NC(=O)c2cccc(Cl)c2)s1	n	n	68	n	n	n

High-throughput results as filed in PubChem.
